Test results as given in PubChem BioAssay AID1159580 (chemical genetic matrix, 2015).
The campaign covered roughly 5,500 compounds. About 2,000 (36%) were called active. Roughly 18% stayed inconclusive and do not appear here. Some of the results follow. Values without a mark were called inactive. Rule as the data show it: active = normalized growth mostly below about 0.91 (no sharp cut-off); inconclusive = no clear call, values can overlap the other calls; inactive = mostly above about 0.92.

Experiment: chemical genetic growth profiling, strain panel (AID 1159580);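 also: tested at 20 µM; growth read once vehicle control cultures reached saturation at 30 °C; 1 = growth at the plate median or of vehicle wells; lower values mean less growth of the strain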
Details: S. cerevisiae deletion strains, growth OD

CC(C)(CCC(C)(C)N1C(=O)c2cccc3cccc(c23)C1=O)N1C(=O)c2cccc3cccc(c23)C1=O
normalized growth (locus YAR019C, strain CDC15, active compounds read low): 0.0987 (active)
normalized growth (locus YBL105C, strain PKC1, active compounds read low): 0.0855 (active)
normalized growth (locus YBR135W, strain CKS1, active compounds read low): 0.0899 (active)
normalized growth (locus YBR136W, strain MEC1, active compounds read low): 0.107 (active)
normalized growth (locus YBR160W, strain CDC28, active compounds read low): 0.0904 (active)
normalized growth (locus YDL017W, strain CDC7, active compounds read low): 0.0866 (active)
normalized growth (locus YDL028C, strain MPS1, active compounds read low): 0.0947 (active)
normalized growth (locus YDL101C, strain DUN1, active compounds read low): 0.628 (active)
normalized growth (locus YDL108W, strain KIN28, active compounds read low): 0.13 (active)
normalized growth (locus YDL132W, strain cdc53, active compounds read low): 0.971
normalized growth (locus YDL214C, strain PRR2, active compounds read low): 0.0867 (active)
normalized growth (locus YDR052C, strain DBF4, active compounds read low): 0.308 (active)
normalized growth (locus YDR054C, strain cdc34, active compounds read low): 0.227 (active)
normalized growth (locus YDR226W, strain ADK1, active compounds read low): 0.509 (active)
normalized growth (locus YDR477W, strain SNF1, active compounds read low): 0.0979 (active)
normalized growth (locus YER123W, strain YCK3, active compounds read low): 0.103 (active)
normalized growth (locus YER133W, strain GLC7, active compounds read low): 0.0935 (active)
normalized growth (locus YFL029C, strain CAK1, active compounds read low): 0.0982 (active)
normalized growth (locus YFR003C, strain YPI1, active compounds read low): 0.0904 (active)
normalized growth (locus YFR019W, strain FAB1, active compounds read low): 0.0894 (active)
normalized growth (locus YGR040W, strain KSS1, active compounds read low): 0.1 (active)
normalized growth (locus YGR052W, strain FMP48, active compounds read low): 0.133 (active)
normalized growth (locus YGR092W, strain DBF2, active compounds read low): 0.098 (active)
normalized growth (locus YHR030C, strain SLT2, active compounds read low): 0.0982 (active)
normalized growth (locus YHR079C, strain IRE1, active compounds read low): 0.116 (active)
normalized growth (locus YHR082C, strain KSP1, active compounds read low): 0.129 (active)
normalized growth (locus YHR205W, strain SCH9, active compounds read low): 0.213 (active)
normalized growth (locus YIL147C, strain SLN1, active compounds read low): 0.0853 (active)
normalized growth (locus YJL095W, strain BCK1, active compounds read low): 0.128 (active)
normalized growth (locus YJL128C, strain PBS2, active compounds read low): 0.472 (active)
normalized growth (locus YJL157C, strain FAR1, active compounds read low): 0.0837 (active)
normalized growth (locus YJR016C, strain ILV3, active compounds read low): 0.976
normalized growth (locus YJR066W, strain TOR1 (second series), active compounds read low): 0.12 (active)
normalized growth (locus YJR066W, strain TOR1, active compounds read low): 0.123 (active)
normalized growth (locus YKL048C, strain ELM1, active compounds read low): 0.104 (active)
normalized growth (locus YKL067W, strain YNK1, active compounds read low): 0.0909 (active)
normalized growth (locus YKL101W, strain HSL1, active compounds read low): 0.099 (active)
normalized growth (locus YKL193C, strain SDS22, active compounds read low): 0.0977 (active)
normalized growth (locus YKL203C, strain TOR2, active compounds read low): 0.116 (active)
normalized growth (locus YLR113W, strain HOG1, active compounds read low): 0.166 (active)
normalized growth (locus YLR133W, strain CKI1, active compounds read low): 0.0889 (active)
normalized growth (locus YLR403W, strain SFP1, active compounds read low): 0.0154 (active)
normalized growth (locus YML070W, strain DAK1, active compounds read low): 0.0999 (active)
normalized growth (locus YMR001C, strain CDC5, active compounds read low): 0.0878 (active)
normalized growth (locus YMR205C, strain PFK2 (second series), active compounds read low): 0.0998 (active)
normalized growth (locus YMR277W, strain FCP1, active compounds read low): 0.104 (active)
normalized growth (locus YNL006W, strain LST8, active compounds read low): 0.0921 (active)
normalized growth (locus YNL020C, strain ARK1, active compounds read low): 0.0878 (active)
normalized growth (locus YNL161W, strain CBK1, active compounds read low): 0.0843 (active)
normalized growth (locus YNL183C, strain NPR1, active compounds read low): 0.13 (active)
normalized growth (locus YNL207W, strain RIO2, active compounds read low): 0.508 (active)
normalized growth (locus YNL222W, strain SSU72, active compounds read low): 0.095 (active)
normalized growth (locus YNL307C, strain MCK1 (second series), active compounds read low): 0.0953 (active)
normalized growth (locus YOL078W, strain AVO1, active compounds read low): 0.093 (active)
normalized growth (locus YOL136C, strain PFK27, active compounds read low): 0.0923 (active)
normalized growth (locus YOR061W, strain CKA2, active compounds read low): 0.1 (active)
normalized growth (locus YOR119C, strain RIO1, active compounds read low): 0.118 (active)
normalized growth (locus YOR231W, strain MKK1, active compounds read low): 0.13 (active)
normalized growth (locus YOR329C, strain SCD5, active compounds read low): 0.0829 (active)
normalized growth (locus YPL031C, strain PHO85, active compounds read low): 0.0976 (active)
normalized growth (locus YPL153C, strain RAD53, active compounds read low): 0.101 (active)
normalized growth (locus YPL204W, strain HRR25, active compounds read low): 0.0987 (active)
normalized growth (locus YPL209C, strain IPL1, active compounds read low): 0.0859 (active)
normalized growth (locus YPL256C, strain CLN2, active compounds read low): 0.134 (active)
normalized growth (locus YPR025C, strain CCL1, active compounds read low): 0.0843 (active)
normalized growth (locus YPR111W, strain DBF20, active compounds read low): 0.92
normalized growth (strain NNK1, active compounds read low): 0.0956 (active)
normalized growth (strain TSCII, active compounds read low): 0.0989 (active)

C[N+](C)(CCCCCC[N+](C)(C)CCCN1C(=O)c2cccc3cccc(c23)C1=O)CCCN1C(=O)c2cccc3cccc(c23)C1=O
normalized growth (locus YAL040C, strain CLN3, active compounds read low): 0.984
normalized growth (locus YCL061C, strain MRC1 (second series), active compounds read low): 1
normalized growth (locus YDR150W, strain NUM1, active compounds read low): 1
normalized growth (locus YDR363W, strain ESC2, active compounds read low): 0.986
normalized growth (locus YER002W, strain NOP16, active compounds read low): 1.01
normalized growth (locus YGR229C, strain SMI1, active compounds read low): 1
normalized growth (locus YMR307W, strain GAS1, active compounds read low): 0.981
normalized growth (locus YNL128W, strain TEP1, active compounds read low): 0.995
normalized growth (locus YNL153C, strain GIM3, active compounds read low): 0.955
normalized growth (locus YNL175C, strain NOP13, active compounds read low): 1.01
normalized growth (locus YNL197C, strain WHI3, active compounds read low): 1.01
normalized growth (locus YNL224C, strain SQS1, active compounds read low): 1
normalized growth (locus YOR083W, strain WHI5 (second series), active compounds read low): 1.01
normalized growth (locus YPL055C, strain LGE1, active compounds read low): 0.963
normalized growth (locus YPL241C, strain CIN2, active compounds read low): 0.99
